Unmarked numbers belong to inactive results. Calls of active or inactive are those of the source. No stated cut-off is given here; in the data, active means inhibition above about 31%; inactive means the rest.
Test: 384-well plate pilot, post-Golgi transport modulator project, inhibition of yeast transport mutant growth (AID 636)
Details: absorbance 615 nm, about 18 h, stronger effect = higher value

With `Cc1ccc(-c2nnc(-c3cccc(Br)c3)o2)cc1` as the molecule, how does the inhibition read?
Its inhibition is -6.76%.

Which inhibition does the source give for `CCCNS(=O)(=O)c1ccc(OCC(=O)Nc2ccccc2F)cc1` here?
The inhibition was -4.21%.

For `NS(=O)(=O)c1ccc(C(=O)O)cc1`, which inhibition is on record?
Its inhibition is 5.45%.

With `CCC1CCCCN1CCCNC(=O)c1ccc(CS(=O)(=O)Cc2ccccc2F)o1` (stereo not given) as the molecule, how does the inhibition read?
Its inhibition is -7.4%.

For `Cc1cc(C(=O)Nc2ccc(S(=O)(=O)Nc3onc(C)c3C)cc2)cs1`, which inhibition is on record?
The inhibition was -3.38%.

Which inhibition does the source give for `NS(=O)(=O)c1cc2c(cc1C(F)(F)F)NCNS2(=O)=O` here?
Its inhibition is 1.17%.

Which inhibition does the source give for `O=C(NCCCN1CCN(Cc2ccccc2)CC1)C1CCN(c2nnc(-n3cccc3)s2)CC1` here?
The inhibition was -4.93%.

Which inhibition does the source give for `C=CCn1c(SCn2nnc3ccccc3c2=O)nnc1-c1ccc(Br)cc1` here?
Its inhibition is 43.2% (active).

With `COc1ccccc1C(=O)NCC(=O)Nc1ccccc1` as the molecule, how does the inhibition read?
Its inhibition is -8.08%.

For `CN(C)C(=O)Oc1ccc[n+](C)c1`, which inhibition is on record?
The inhibition was -1.17%.

With `COC(=O)CSc1nnc(-c2ccc(OC)cc2OC)o1` as the molecule, how does the inhibition read?
The inhibition was -2.67%.

For `CCN(CC)CCCN1C(=O)C(=O)/C(=C(/O)c2ccc3c(c2)OCO3)C1c1ccccn1` (stereo not given), which inhibition is on record?
The inhibition was -5.89%.

Which inhibition does the source give for `O=C(CSc1n[nH]c(=O)[nH]c1=O)c1ccccc1` here?
Its inhibition is -2.4%.

With `Cc1noc(C)c1C(=O)N1CCN(C(=O)c2sc3cc(Cl)ccc3c2Cl)CC1` as the molecule, how does the inhibition read?
The inhibition was -5.14%.

Which inhibition does the source give for `CCCCOC(=O)Nc1nccs1` here?
Its inhibition is -5.33%.

With `CCOC(=O)C1CCN(C(C)=C2C(=O)c3ccccc3C2=O)CC1` as the molecule, how does the inhibition read?
The inhibition was -4.66%.

Which inhibition does the source give for `NC(N)=NC(N)=NCCc1ccccc1` here?
Its inhibition is 0.65%.

Which inhibition does the source give for `CCCc1cc(=O)[nH]c(=S)[nH]1` here?
Its inhibition is 0.78%.

With `CN(C)C(CNC(=O)Nc1cccc(Cl)c1)c1cccnc1` (stereo not given) as the molecule, how does the inhibition read?
Its inhibition is -3.42%.

With `Cc1cc(S(=O)(=O)N(Cc2ccccc2)Cc2ccc(N(C)C)cc2)ccc1-n1cnnn1` as the molecule, how does the inhibition read?
The inhibition was -8.24%.

With `CC(=O)Nc1c(O)[nH]c2ccccc12` as the molecule, how does the inhibition read?
Its inhibition is -8.49%.

For `CCC(=O)OC1(C#CCOc2ccc(OC)cc2)CCN(C)CC1`, which inhibition is on record?
The inhibition was -0.53%.

With `COCCN(Cc1cc2cccc(C)c2[nH]c1=O)C(=O)c1ccccc1` as the molecule, how does the inhibition read?
The inhibition was -0.95%.

With `COc1ccc(-n2c(SCC(N)=O)nc3sc4c(c3c2=O)CCN(C)C4)cc1` as the molecule, how does the inhibition read?
The inhibition was 6.16%.

With `COc1ccc(CNCC(=O)Nc2cc(C)nn2-c2nc(C)cc(C)n2)cc1OC` as the molecule, how does the inhibition read?
The inhibition was -2.99%.

Which inhibition does the source give for `Cc1nn(C)cc1C1C2=C(CC(C)(C)CC2=O)OC2=C1C(=O)CC(C)(C)C2` here?
Its inhibition is -6.62%.

With `CCn1c(SCC(=O)c2ccc(C)cc2)nnc1-c1ccoc1C` as the molecule, how does the inhibition read?
The inhibition was -5.14%.

For `CCN(CC)CCCN1C(=O)C(O)=C(C(C)=O)C1c1cccc(OC)c1` (stereo not given), which inhibition is on record?
The inhibition was -3.51%.

Which inhibition does the source give for `Cc1ccc(S(=O)(=O)N2CCN(C(=O)CSc3nc4ccccc4c(=O)[nH]3)CC2)c(C)c1` here?
Its inhibition is -6.53%.

For `CCN(CC)CCCNc1oc(-c2cccc(Cl)c2)nc1C#N`, which inhibition is on record?
Its inhibition is -4.55%.

Which inhibition does the source give for `Nn1c(SCC(=O)Nc2ccc(S(=O)(=O)N3CCCC3)cc2)nnc1C(F)(F)F` here?
Its inhibition is 0%.

For `CN(C)c1ccc(NC(=O)Nc2cccc(Cl)c2)cc1`, which inhibition is on record?
The inhibition was -6.71%.

With `Cc1c(C=NCCOCc2ccccc2)cnn1C` as the molecule, how does the inhibition read?
The inhibition was 0%.

Which inhibition does the source give for `CCN1CCN(C(=O)N[C@@H](C(=O)N[C@@H]2C(=O)N3[C@@H]2SC(C)(C)[C@@H]3C(=O)O)c2ccccc2)C(=O)C1=O` here?
The inhibition was -0.39%.

With `Cc1ccc2nc3c(cc(C(=O)NCC4CCCO4)n3C)c(=O)n2c1` (stereo not given) as the molecule, how does the inhibition read?
Its inhibition is -0.96%.

Which inhibition does the source give for `COc1ccc(OC)c(S(=O)(=O)Nc2ccccc2SC)c1` here?
Its inhibition is -5.34%.

Which inhibition does the source give for `CCOc1nc(-c2ccccc2)ccc1-c1noc(-c2ccc(OC)c(OC)c2)n1` here?
The inhibition was -1.43%.

Which inhibition does the source give for `Cc1cnc(NC(=O)C2=C(O)c3ccccc3S(=O)(=O)N2C)s1` here?
The inhibition was 3.51%.

Which inhibition does the source give for `O=C(NC1CCCC1)C(c1cccs1)N(Cc1ccco1)C(=O)Cn1nnc(-c2cccs2)n1` (stereo not given) here?
The inhibition was -8.22%.

With `Cc1cc(C)nc(NC2=NCC(=O)N2c2ccc(Cl)cc2)n1` as the molecule, how does the inhibition read?
The inhibition was -7.03%.
